Cardio protect: myocardial damage modulation in H9c2 cells | protection from H2O2 cell death, % at 20 µM | H9c2 cardiomyocytes, H2O2 injury protection, ATPLite, 2 h | hit rate 0.63% among 360,000 | AID 588492;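 active = compounds giving at least 50% protection of heart cells from peroxide-induced death in the single-dose screen, raw or plate-pattern-corrected value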;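 note: 0% = DMSO wells with peroxide and 100% = DMSO wells without peroxide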
NR3A LBD binder: modulators (binders) of human NR3A ligand-binding domain | Tm shift relative to glycine control, % at 25 µM | NR3A LBD differential scanning fluorimetry, Tm shift; 0% = protein alone, 100% = glycine-bound protein | hit rate 2.5% among 340,000;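 active = melting temperature shift of at least 10% of the positive control shift, at one fixed dose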
AHR activator: activates the human aryl hydrocarbon receptor; AHR-responsive luciferase reporter cells, luminescence; activation, % at 5 µM; AID 2796; hit rate 2.5% among 320,000; in the data active = activation above about 47%;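 note: 0% = vehicle wells and 100% = reference agonist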
AI-2 QS mod: modulators of Vibrio harveyi AI-2 quorum sensing system | Vibrio harveyi JMH597 AI-2 luminescence/OD600 ratio, 9 h; stronger effect = lower value; strain lacks LuxN and CqsS sensors; 0 = neutral-control median | hit rate 0.4% among 300,000 | AID 2094 | activity change, % at 7.5 µM; in the data active = activity change below about -75%, passing the limit was not always enough;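 note: luminescence divided by OD600 gain over 9 h not by final OD600 alone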
NTR1 ag: activates human neurotensin receptor 1 | NTR1-U2OS beta-arrestin-GFP spot imaging, agonist mode | activation, % at 20 µM | hit rate 0.17% among 330,000 | AID 493036;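 active = activation at or above 40% of the spot to cytoplasm intensity ratio, with at least 20 cells analyzed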;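 note: 0% = DMSO without peptide and 100% = 100 nM NTR1 peptide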
Target sequence (P30989 whole entry, looked up): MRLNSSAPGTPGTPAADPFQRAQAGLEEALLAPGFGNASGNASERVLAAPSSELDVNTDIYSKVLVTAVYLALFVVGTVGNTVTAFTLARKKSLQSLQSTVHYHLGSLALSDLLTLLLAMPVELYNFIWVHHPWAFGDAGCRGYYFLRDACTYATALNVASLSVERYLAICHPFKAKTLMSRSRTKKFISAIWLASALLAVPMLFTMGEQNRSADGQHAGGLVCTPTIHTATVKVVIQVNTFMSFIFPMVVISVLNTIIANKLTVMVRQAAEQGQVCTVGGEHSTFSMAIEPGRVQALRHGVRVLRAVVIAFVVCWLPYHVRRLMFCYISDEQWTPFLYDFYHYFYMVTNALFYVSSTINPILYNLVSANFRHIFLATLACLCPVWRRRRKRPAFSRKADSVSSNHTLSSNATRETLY
SUMO Mot1 rescue: blocks SUMOylation pathway, rescuing yeast Mot1-301 growth. S. cerevisiae Mot1-301 growth rescue, ATP luminescence, 38.5C; percent above DMSO median, 100 means doubled. growth rescue, % at 18.8 µM. hit rate 1% among 320,000;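 active = every valid replicate shows activation above 250% relative to neutral control wells; inactive = the rest, any valid replicate at or below 250%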;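 note: OY570 slx delta 5 strain wells were the positive control but not used for scaling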
* hit, by the source's call; nt = no result given. An excerpt weighted towards active compounds, which were near 6.2% of everything screened.

SMILES	Cardio protect	NR3A LBD binder	AHR activator	AI-2 QS mod	NTR1 ag	SUMO Mot1 rescue
CCOc1ccc(OCCn2c(=S)[nH]c3ccccc32)cc1	-5	1	nt	7	3	6
CC1(C)CC(=O)C/C(=N/Nc2nc3ccccc3s2)C1	2	-18	23	18	1	nt
CC1CCCCN1C(=O)CN1C(=O)NC2(CCCCC2C)C1=O (centres undefined)	4	-1	0	nt	0	-13
C[n+]1c(-c2ccccc2)cc2c(=Cc3ccc([N+](=O)[O-])cc3)c3ccccc3n21	-15	14*	nt	nt	nt	nt
CCc1ccc(NC(=O)CSc2nnc(-c3n[nH]c4ccccc34)n2-c2ccccc2)cc1	-8	23*	2	20	6	-11
Cc1nn2c(-c3ccncc3)ccnc2c1Br	9	0	-1	17	1	24
CC(=O)c1ccc(NC(=O)/C=C/c2ccc(C)cc2)cc1	0	20*	-2	-59	1	-18
Cc1cccn2c(=O)c3cc(C#N)c(=O)n(Cc4cccnc4)c3nc12	8	19*	nt	nt	nt	nt
CCCN1CCC(C(=O)NC(c2ccc(Cl)cc2)c2ccsc2)CC1 (centres undefined)	-1	nt	nt	nt	nt	nt
Cc1cc(C(=O)NN=Cc2c(C)[nH]c3ccccc23)c(C)o1	-2	-6	57*	nt	0	6
CCCc1nc(NCCO)c(C#N)c2c1CCCC2	-3	2	5	13	6	313
O=C(CN(C(=O)CNC(=O)c1ccco1)c1ccc(F)cc1)NC1CCCCC1	4	-1	-2	nt	0	-8
Cc1ccc(C(=O)CC(=O)c2ccccc2)cc1	20	34*	0	28	3	14
COc1ccc(-c2sc3cc4c(cc3c2-c2ccc(OCCN3CCOCC3)cc2)OCO4)cc1	4	-2	1	nt	12	12
Cc1ccc(NCC(=O)N/N=C/c2cccc(Br)c2)cc1	-4	0	70*	25	0	123
Cc1oc(-c2cc(F)ccc2F)nc1CN1CCN(c2cnccn2)CC1	-1	-2	54*	8	1	351
CCC(=O)Nc1ccc2c(c1)C(=O)c1ccccc1C2=O	-3	-1	69*	-9	2	-1
O=C(NN=Cc1ccc2c(c1)OCO2)NN=Cc1ccc2c(c1)OCO2	1	26*	nt	nt	nt	nt
CN(C)c1ccc(C(CNC(=O)c2ccc(C#N)cc2)c2c[nH]c3ccccc23)cc1 (centres undefined)	2	-7	17	14	2	7
COc1ccc(C(=O)Nc2nc(C)c3cc4c(cc3n2)OCO4)cc1	6	-3	39	31	-1	nt
O=C(COC(=O)Cc1c(F)cccc1Cl)NCc1ccc2c(c1)OCO2	1	0	-1	nt	3	7
CC(C)CC(=O)N1CC=CC[C@@H](c2ccc(Cl)cc2)N(Cc2ccc(Cl)cc2)C(=O)[C@@H]1Cc1ccccc1	-2	12*	nt	nt	nt	nt
COc1ccc(Br)cc1C(=O)Nc1ccc(NC(=O)c2ccco2)cc1	2	18*	36	-1	6	5
CCOc1cc(/C=N/NS(=O)(=O)c2ccccc2)ccc1OS(=O)(=O)c1ccc(C)cc1	-3	20*	3	-7	0	-21
O=C(COC(=O)Cc1c(F)cccc1Cl)NC1CCS(=O)(=O)C1 (centres undefined)	2	0	0	22	0	-21
SMILES	Cardio protect	NR3A LBD binder	AHR activator	AI-2 QS mod	NTR1 ag	SUMO Mot1 rescue
O=C1c2ccccc2C(=O)N1CCc1c(-c2ccccc2)[nH]c2ccccc12	25	6	nt	nt	nt	nt
COc1cccc(/C=N/Nc2nc3ccccc3n3cnnc23)c1O	43	-1	-5	34	4	10
COc1ccc(Nc2nnc(-c3ccc(O)cc3)c3ccccc23)cc1C(N)=O	57*	-4	47	39	0	265
COc1ccccc1S(=O)(=O)Nc1cc(C)nn1-c1ccc(C)cc1	-4	-4	11	17	0	15
Cn1c(NC(=S)Nc2ccccc2)nc2ccccc21	0	-1	60*	21	1	-3
O=C(Nc1ccc(F)c(Cl)c1)C1CCCN(c2cnccn2)C1 (centres undefined)	-6	1	73*	8	0	2
O=C(CSc1nc2ccccc2s1)Nc1ccc2c(c1)oc1ccccc12	-9	39*	14	-1	6	-3
CC(C)c1ccc(NC2CCCN(C(=O)c3ccsc3)C2)cc1 (centres undefined)	-6	-22	19	23	2	9
N#C/C(=C/c1ccc(N2CCCC2)c([N+](=O)[O-])c1)c1nc2ccccc2[nH]1	1	12*	4	24	14	143

From PubChem BioAssay
